Assay outcomes deposited in PubChem by National Center for Advancing Translational Sciences (NCATS).
A selection: hits, their analogues and other compounds. The true share with any hit is near 9.3%.
FLuc counter: qHTS profiling assay for firefly luciferase inhibitor/activator using purifed enzyme and Km concentrations of substrates (counterscreen for miR-21 project). Potency, µM (highest dose often 57.5 µM), for inactives: at the highest dose activity change, negative = inhibition, actives largely listed as inhibitors. purified FLuc, Km substrates, luminescence inhibition. 6.9% of 360,000 active. Luciferin 4-monooxygenase (Photinus pyralis), P08659;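 note: plate controls were vehicle for no effect and reference inhibitor for full effect; nearly all actives have a fitted effect of over 55% in size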
Target sequence (P08659 whole entry, looked up): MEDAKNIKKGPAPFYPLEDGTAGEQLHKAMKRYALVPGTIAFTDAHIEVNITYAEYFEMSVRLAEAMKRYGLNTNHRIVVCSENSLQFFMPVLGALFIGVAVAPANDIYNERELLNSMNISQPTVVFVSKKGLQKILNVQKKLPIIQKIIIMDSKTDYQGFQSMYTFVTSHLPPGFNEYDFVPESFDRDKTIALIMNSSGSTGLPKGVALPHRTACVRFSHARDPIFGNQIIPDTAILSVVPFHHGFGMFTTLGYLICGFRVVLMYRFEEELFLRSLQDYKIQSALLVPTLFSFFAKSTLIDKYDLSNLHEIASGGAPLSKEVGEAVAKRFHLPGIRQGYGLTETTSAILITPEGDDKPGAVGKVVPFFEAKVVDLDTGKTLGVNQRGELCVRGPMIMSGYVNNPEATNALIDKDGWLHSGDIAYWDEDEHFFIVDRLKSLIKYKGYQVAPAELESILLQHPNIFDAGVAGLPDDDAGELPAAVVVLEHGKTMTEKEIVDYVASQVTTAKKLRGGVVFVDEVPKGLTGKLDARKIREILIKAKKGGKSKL
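Biochemical qHTS of compounds, final roughly 60 µM downward over six points, against 10 nM purified firefly luciferase using Km concentrations of substrates (10 uM D-luciferin, 10 uM ATP) in Tris acetate pH 7.5 buffer; luminescence output.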
SMN2 splice enh: qHTS Assay for Enhancers of SMN2 Splice Variant Expression | HEK293 SMN2-luciferase splicing reporter, luminescence, 30-36 h | Potency, µM (highest dose often 46.1 µM), for inactives: at the highest dose activity change, positive = activation, hits mostly activators | 2.8% of 210,000 active | AID 1458, 2008; note: % of control where 0% means no effect; nearly all actives have a fitted effect of over 55% in size
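HEK293 cells carry an SMN2 minigene-luciferase reporter in which exon 7 inclusion puts luciferase in frame. Cells were seeded at 2000 cells/well, attached for 10-12 hours, then exposed to compounds for 30-36 hours at 37C before ONE-Glo luminescence.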
Rab9 promoter act: qHTS Assay for Rab9 Promoter Activators. AID 485297, 2010. Huh7 Rab9 promoter-luciferase reporter, luminescence, 24 h. Potency, µM (highest dose often 9.22 µM), inactives show at the top dose activation, negative = inhibition, most hits filed as activators. 2.8% of 320,000 active; note: % of control where 0% means no effect; nearly all actives have a fitted effect of over 60% in size
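Rab9 promoter-driven luciferase in stably transfected Huh7 cells; 1500 cells/well rested 2 h, exposed to compound in DMSO for 24 h at 37 °C, 5% CO2. Luminescence read 10 min after adding luciferase reagent at ambient temperature.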
ELG1 repair inh: qHTS screen for small molecules that inhibit ELG1-dependent DNA repair in human embryonic kidney (HEK293T) cells expressing luciferase-tagged ELG1; HEK293T ELG1-luciferase reporter, luminescence, 16 h; DNA damage induced by 5-fluorouridine; Potency, µM (titrated, usually from 46.1 µM), for the others: at the highest dose activity change, negative = inhibition, hits mostly inhibitors; 2.3% of 330,000 active; AID 504467, 2011; note: % is set by controls: 0 for no effect and ±100 for the full control effect; nearly all actives have a fitted effect of over 55% in size
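5-Fluorouridine DNA damage + compound/DMSO, 2,000 cells/well, 16 h, 37 °C/5% CO2. ONE-Glo, 30 min RT, luminescence. Readout = decrease in reporter signal.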
ELG1 genotox: qHTS screen for small molecules that induce genotoxicity in human embryonic kidney (HEK293T) cells expressing luciferase-tagged ELG1; AID 504466, 2011; 1.3% of 330,000 active; HEK293T ELG1-luciferase reporter, luminescence, 16 h; Potency, µM (titrated, usually from 46 µM), for inactives: at the highest dose activity change, positive = activation, actives largely listed as activators; note: % of control where 0% means no effect; nearly all actives have a fitted effect of over 60% in size
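Reporter readout depends on ELG1 protein level, which increases with genetic stress. After 16 hr compound exposure at 37 °C, luciferase activity was quantified using ONE-Glo.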
NPC1 prom act: qHTS Assay for NPC1 Promoter Activators; Huh7 NPC1 promoter luciferase reporter, 24 h; Potency, µM (series often up to 9.22 µM), inactives show at the top dose activation, usual class: activators; 2.4% of 320,000 active; AID 485313, 2010; note: % of control where 0% means no effect; nearly all actives have a fitted effect of over 60% in size
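Luminescence read-out of NPC1 promoter-driven luciferase in stably transfected Huh7 cells; compounds delivered in DMSO and left 24 h at 37C, 5% CO2, qHTS titration format.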
* hit, by the source's call; ? = inconclusive; nt = not tested or not shown; [ ] = another dose, or the depositor's remark. Calls come from the whole dose curve; as a rule, active = well fitted curve in the direction sought with a large enough effect; inconclusive = small, poorly fitted or top-dose-only effect, or another doubt; inactive = no such curve, though single readings can be large; an effect the other way counts as inactive or inconclusive. Potency is the fitted concentration of half-maximal effect.

SMILES	FLuc counter	SMN2 splice enh	Rab9 promoter act	ELG1 repair inh	ELG1 genotox	NPC1 prom act
O=C(Nc1nc2ccccc2[nH]1)c1ccccc1OC(F)F	0.953µM*	nt	0.501µM*	?	?	0.794µM*
Cc1nc(N2CCOCC2)c2c(C(=O)N3CCN(c4ccc(Cl)cc4)CC3)c(C)oc2n1	-5.9%	nt	nt	nt	nt	nt
CCOc1ccc2oc(C(=O)N(C)CCc3ccc(OC)c(OC)c3)c(C)c2c1	-2.8%	nt	15.1%	18.3µM*	0.2%	1.1%
O=C(CSC1=NCCS1)Nc1ccc2ccccc2c1	16.9µM*	nt	18.3%	?	2.6%	17.5%
CCOC(=O)c1cnc2ccc(C(=O)OC)cc2c1NCCc1ccc(OC)c(OC)c1	1.0%	-15.3%	-1.8%	14.6µM*	-5.3%	0.6%
CCn1c(/C=C/c2c(C)[nH]c3ccccc23)nc2ccccc2c1=O	-2.7%	-5.8%[1.84 µM]	9.5%	8.8%	7.0%	-1.8%
O=C(NNC(=O)c1cc(-c2ccco2)nc2ccccc12)c1ccccc1	19µM*	nt	2.9%	?	-5.1%	-1.6%
Oc1ccc(/C=N/Nc2ccc(C(F)(F)F)cn2)cc1	16.9µM*	15.8µM*	3.55µM*	?	?	?
O=C(Nc1ccc2nc(-c3ccco3)c(-c3ccco3)nc2c1)N1CCCCCC1	21.3µM*	-2.2%	8.7%	?	-22.4%	15.2%
CCCCC(=O)Nc1cc(C)c(NC(=O)c2cccs2)cn1	0.2%	nt	-2.3%	-11.5%	-0.5%	-5.2%
O=C(Oc1ccccc1F)c1ccc2c(=O)n3c(nc2c1)CCC3	15.1µM*	nt	1.6%	21.1%	0.9%	-1.5%
Cn1c(=O)n(Cc2ccc(F)cc2)c(=O)c2c1nc1n2CCCN1Cc1ccccc1	0.6%	-65.7%	-6.4%	20.6µM*	-9.7%	-4.0%
C(=N\n1cnnc1)/c1cn(-c2cccs2)nc1-c1ccccc1	7.57µM*	?	8.2%	?	?	14.0%
COc1ccc(-c2cn[nH]c2-c2ccc(OC)cc2O)cc1	-1.7%	nt	-1.5%	10.3µM*	-22.1%	-1.5%
CC1CC(C)CN(CCCNC(=O)c2ccc3c(c2)N(Cc2ccccc2)C(=O)c2ccccc2S3=O)C1 (stereo unspecified)	1.7%	nt	-40.8%	-0.3%	-3.1%	16.6%
COC(=O)c1ccc(NC(=O)C2(S(=O)(=O)c3ccc(C)cc3)CC2)cc1	-1.5%	10.4%	nt	nt	nt	nt
CCOC(=O)/C(=N\Nc1cc(Cl)ccc1Cl)N1CCOCC1	-7.0%	0.1%	-4.5%	-2.1%	-0.9%	0.9%
Cc1[nH]n(-c2ccccc2)c(=O)c1N=Nc1cccc(Cl)c1	9.53µM*	nt	16.7%	?	16.1%	?
COc1ccc(-c2oc(=O)c3cc(OC)c(OC)cc3c2C#CCCO)cc1	nt	nt	nt	16.4µM*	1.6%	nt
CCN(CC)CCCNc1ccc(-c2nnc(-c3ccc(OCC(C)C)cc3)o2)cn1	-15.2%	nt	-0.5%	12.1%	-8.1%	-1.6%
COc1cc(-c2cc(C(=O)Nc3ccccc3N3CCOCC3)c3ccccc3n2)cc(OC)c1OC	3.7%	-6.4%	-3.0%	5.8µM*	-14.1%	-3.1%
CCOc1ccccc1NC(=O)Nc1ccc(Cl)cc1	21.3µM*	-20.6%	11.5%	18.8%	7.3%	?
Cn1c(=O)cc(OCC(=O)NCCCN2CCN(Cc3ccccc3)CC2)c2ccccc21	1.7%	?	0.4%	?	18.4µM*	-0.2%
COc1ccc(C2CC(c3ccc(Br)cc3)=NN2C(=O)CN2CCCC2)cc1 (stereo unspecified)	3.5%	nt	-7.6%	?	-7.0%	-2.5%
CCC(=O)Nc1nc(C)c(-c2csc(Nc3ccccn3)n2)s1	16.9µM*	15.2%	?	-26.6%	1.9%	?
SMILES	FLuc counter	SMN2 splice enh	Rab9 promoter act	ELG1 repair inh	ELG1 genotox	NPC1 prom act
CCN(CC)S(=O)(=O)c1ccc2oc(C(=O)N3CCCCCC3)c(C)c2c1	0.1%	-37.5%	-2.8%	?	-26.4%	-2.6%
CCOC(=O)Cc1csc(NC(=O)c2ccc(NC(C)=O)cc2)n1	?	16.3%	1.0%	12.1%	2.5%	-4.1%
CCC(C)Nc1nc(C)nc2c1oc1ccccc12 (stereo unspecified)	-3.5%	nt	-17.1%	?	-5.5%	0.8%
COc1ccc(/C=C/C(=O)c2ccc(O)cc2O)cc1OC	nt	-88.6%	nt	nt	nt	nt
O=C(Nc1ccc(F)cc1)c1ccccc1F	21.3µM*	7.2%	nt	nt	nt	nt
Cc1c(C(=O)NCc2ccccn2)oc2ccccc12	?	?	?	?	14.6µM*	?
CC(=O)Nc1ccc(S(=O)(=O)NCCNc2ccccc2[N+](=O)[O-])cc1	-8.3%	-13.7%	-5.5%	16.5%	1.2%	-7.9%
CC(=O)c1cccc(NC(=O)c2cccc(S(=O)(=O)N3CCOCC3)c2)c1	0.5%	nt	0.8%	?	1.7%	7.7%
CCCc1ccc(C(=O)NNC(=O)c2ccc(Br)cc2)cc1	2.8%	-20.8%	-0.5%	0.9%	-1.2%	-2.2%
Cc1nc(Nc2ccncc2)c2oc3ccccc3c2n1	0.5%	-2.2%	-21.0%	16.4µM*	-19.7%	-14.6%
O=C1c2ccccc2NC(c2ccc(F)cc2)N1Cc1ccco1 (stereo unspecified)	1.3%	-32.4%	0.1%	-25.3%	0.5%	-3.1%
CC(=O)N=C(N)Sc1nc2ccccc2[nH]1	15.1µM*	12.6µM*	3.98µM*	?	?	2.51µM*
O=C(O)Cc1n[nH]c(=O)c2ccccc12	3.7%	16.2%	-2.5%	-8.7%	-0.7%	-1.9%
COc1ccc(OC)c(C2CC(c3ccccc3)=NN2C(=S)Nc2ccccc2)c1 (stereo unspecified)	3.1%	nt	-20.9%	10.8%	4.4%	-26.2%
COc1cccc(OC)c1NC(=O)C1CCCN1C(=O)Nc1ccccc1Cl (stereo unspecified)	-0.3%	nt	-1.9%	9.5%	-1.3%	2.0%
NS(=O)(=O)c1cccc(NC(=O)COc2ccc([N+](=O)[O-])cc2)c1	?	-1.0%	11.3%	?	-0.8%	3.9%
C/C(=N\Nc1cc(N2CCCCC2)nc(C)n1)c1ccc(Br)cc1	3.6%	nt	-13.0%	16.4µM*	-17.3%	-10.8%
